# Assay results: PubChem BioAssay (NCATS)
# Inconclusive results are not listed. A call without a number means that no potency is given here. Active and inactive are the calls of the source. Unless noted, calls follow the shape of the full dose curve.
# Tests used:
# [1] = Cytotoxicity counterscreen for inhibitors of SARS-CoV-2 cell entry (AID 1645845); conditions: outcome: dose series up to 57.1 µM unless noted; also: nearly all actives have a fitted effect of over 50% in size; also: potency is read from the fitted curve at half-maximal effect
# In short: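 48 h compound treatment (after 1 h preincubation), HEK293-ACE2 cells, 37 C/5% CO2; ATP luminescence endpoint; normalized to cell wells and media blanks.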
# [2] = Primary qHTS to identify inhibitors of SARS-CoV-2 cell entry (AID 1645846); conditions: SARS-CoV-2 pseudovirus cell entry assay, luminescence; activity change, negative = inhibition: at 57.1 µM (top of the series) unless noted; also: nearly all actives have a fitted effect of over 45% in size; also: potency is read from the fitted curve at half-maximal effect
# In short: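 Data are normalized to wells receiving SARS-CoV-2-S pseudoparticles and those given bald particles. Entry signal was luciferase luminescence in stable hACE2 Expi293F cells, 48 hr post-infection, after 1 hr compound pretreatment.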
# [3] = VSVG counterscreen qHTS to identify inhibitors of SARS-CoV-2 cell entry (AID 1645847); also: nearly all actives have a fitted effect of over 65% in size; also: potency is read from the fitted curve at half-maximal effect
# In short: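 Counterscreen using VSV-G (not spike) pseudotyped MLV particles on ACE2-expressing Expi293F cells after 1 h compound preincubation; infection ran 48 h at 37 °C. Data normalized to VSV-G PP and bald-PP wells.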
# [4] = target: Nuclear receptor subfamily 1 group I member 3 (Homo sapiens) (UniProt Q14994); experiment: Primary qHTS for antagonist of constitutive androstane receptor (CAR) against the NCATS DSHEA and TCM libraries (AID 1794836; active = well fitted curve in the direction sought with a large enough effect; an effect the other way counts as inactive or inconclusive;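 also: HepG2 cells stably expressing hCAR with CYP2B6 luciferase reporter stimulated by CITCO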)
# In short: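 Antagonist mode: CAR reporter luminescence (ONE-Glo) in HepG2-CYP2B6-hCAR cells stimulated with 48 uM CITCO (final) over 24 h at 37 C, compounds titrated; viability read first by CellTiter-Fluor fluorescence.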
# [5] = KB-8-5-11 P-gp reporter qHTS against the NCATS DSHEA and TCM libraries (AID 1919977; active = well fitted curve in the direction sought with a large enough effect; an effect the other way counts as inactive or inconclusive)
# In short: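 Cells were seeded, allowed ~4 h to attach, dosed by pin tool (substance titrations), incubated ~72 h at 37C, then lysed with CellTiter-Glo for 30 min at room temperature before luminescence reading.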
# [6] = target: Alpha-galactosidase (Coffea arabica) (UniProt Q42656); experiment: Counterscreen for Glucocerebrosidase Inhibitors: qHTS Assay for Coffee Bean alpha-Galactosidase at pH 4.5 (AID 957; active = well fitted curve in the direction sought with a large enough effect; an effect the other way counts as inactive or inconclusive)
# In short: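 Coffee bean enzyme (2 nM) with 80 uM 4-methylumbelliferyl alpha-D-galactopyranoside in 50 mM citric acid, 0.005% Tween-20, pH 4.5, 20 min at room temperature; compounds 0.7 nM–77 uM. Stopped at pH 10, fluorescence 365/440 nm; AC50 from Hill fits.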
# [7] = Validation screen for inhibitors of Lassa infection (AID 463096)
# [8] = target: Glutathione peroxidase 1 (Homo sapiens) (UniProt P07203); experiment: Primary qHTS Assay for Inhibitors of Recombinant Selenoprotein Glutathione Peroxidase 1 (GPX1) (AID 1845191; active = well fitted curve in the direction sought with a large enough effect; an effect the other way counts as inactive or inconclusive; also: nearly all actives have a fitted effect of over 65% in size)
# In short: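 10 nM GPX1 + cpd, 30 min RT; start w/ 1 mM GSH, 0.5 mM cumene hydroperoxide, 0.5 mM NADPH, 100 nM GR, 0.01% BSA; buffer 50 mM Tris-HCl pH 7.5, 2 mM EDTA, 150 mM NaCl; Fl 340/450, 0 & 15 min.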
# [9] = target: Phospholipid hydroperoxide glutathione peroxidase GPX4 (Homo sapiens) (UniProt P36969); experiment: Primary qHTS Assay for Inhibitors of Recombinant Selenoprotein Glutathione Peroxidase 4 (GPX4) (AID 1845192; active = well fitted curve in the direction sought with a large enough effect; an effect the other way counts as inactive or inconclusive; also: nearly all actives have a fitted effect of over 65% in size)
# In short: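 NADPH consumption, followed by fluorescence at 340/450 nm between 0 and 15 min, reports GPX4 activity via coupled glutathione reductase (100 nM). Enzyme 200 nM was pre-exposed to compound 30 min; 0.5 mM cumene hydroperoxide and 1 mM GSH served as substrates.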
# [10] = qHTS drug screen for cell cycle checkpoint inhibitors in PARPi-resistant BRCA-mutant ovarian cancer cell lines. (AID 1963452); conditions: PEO1/OlaR viability, CellTiter-Glo luminescence, 96 h, stronger effect = lower value
# In short: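 PEO1, PEO4 and PEO1/OlaR ovarian cancer cells, 600 per well, exposed 96 h at 37C to a dilution series. Viability read by CellTiter-Glo luminescence, normalized to DMSO and empty wells; activity summarized as Z-AUC.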
# Sequence of Alpha-galactosidase (Coffea arabica) (Q42656 whole entry, looked up): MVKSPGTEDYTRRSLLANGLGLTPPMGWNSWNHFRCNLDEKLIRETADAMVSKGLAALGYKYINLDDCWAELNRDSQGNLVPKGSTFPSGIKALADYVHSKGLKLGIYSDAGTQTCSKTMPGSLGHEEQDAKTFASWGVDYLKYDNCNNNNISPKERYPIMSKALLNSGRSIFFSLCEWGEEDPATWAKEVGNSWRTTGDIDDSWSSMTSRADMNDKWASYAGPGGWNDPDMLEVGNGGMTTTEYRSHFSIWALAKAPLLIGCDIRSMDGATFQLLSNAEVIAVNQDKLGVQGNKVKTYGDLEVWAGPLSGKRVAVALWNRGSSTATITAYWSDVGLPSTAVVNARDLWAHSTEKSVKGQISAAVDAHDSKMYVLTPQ
# Sequence of Nuclear receptor subfamily 1 group I member 3 (Homo sapiens) (Q14994 whole entry, looked up): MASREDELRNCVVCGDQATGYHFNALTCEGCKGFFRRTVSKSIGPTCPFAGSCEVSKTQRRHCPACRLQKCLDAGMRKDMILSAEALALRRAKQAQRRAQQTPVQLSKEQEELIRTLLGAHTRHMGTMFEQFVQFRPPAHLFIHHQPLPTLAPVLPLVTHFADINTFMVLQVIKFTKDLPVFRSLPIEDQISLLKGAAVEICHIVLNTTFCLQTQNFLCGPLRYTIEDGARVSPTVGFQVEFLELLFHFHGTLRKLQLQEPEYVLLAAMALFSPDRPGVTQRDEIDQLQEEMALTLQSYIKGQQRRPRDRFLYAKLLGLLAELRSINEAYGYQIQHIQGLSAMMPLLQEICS
# Sequence of Phospholipid hydroperoxide glutathione peroxidase GPX4 (Homo sapiens) (P36969 whole entry, looked up): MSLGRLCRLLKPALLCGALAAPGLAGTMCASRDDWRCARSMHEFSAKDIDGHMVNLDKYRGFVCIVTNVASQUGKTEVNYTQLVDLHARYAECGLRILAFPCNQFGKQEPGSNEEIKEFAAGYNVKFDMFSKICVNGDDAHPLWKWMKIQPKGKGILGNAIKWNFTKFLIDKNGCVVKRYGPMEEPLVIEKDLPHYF
# Sequence of Glutathione peroxidase 1 (Homo sapiens) (P07203 whole entry, looked up): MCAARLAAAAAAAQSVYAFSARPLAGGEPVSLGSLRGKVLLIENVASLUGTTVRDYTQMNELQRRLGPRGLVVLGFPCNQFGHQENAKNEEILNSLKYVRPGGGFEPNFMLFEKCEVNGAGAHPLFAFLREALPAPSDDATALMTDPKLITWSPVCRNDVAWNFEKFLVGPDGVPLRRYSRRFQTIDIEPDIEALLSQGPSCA
smiles,measurement,setting,value
CC(=O)N[C@H]1[C@H](O[C@@H]2c3ccc(c(Cl)c3)Oc3cc4cc(c3O[C@@H]3O[C@H](CO)[C@@H](O)[C@H](O)[C@H]3NC(=O)CCCCCCCC(C)C)Oc3ccc(cc3Cl)C[C@H]3NC(=O)[C@H](N)c5ccc(O)c(c5)Oc5cc(O)cc(c5)[C@H](NC3=O)C(=O)N[C@H]4C(=O)N[C@H]3C(=O)N[C@@H]2C(=O)N[C@@H](C(=O)O)c2cc(O)cc(O[C@H]4O[C@H](CO)[C@@H](O)[C@H](O)[C@@H]4O)c2-c2cc3ccc2O)O[C@H](CO)[C@@H](O)[C@@H]1O,Potency,[1],inactive
same,"activity change, negative = inhibition",[2],-12.4%
Cn1cc(-c2c[nH]c3ncnc(N4CCOCC4)c23)cn1,Potency,[1],inactive
same,"activity change, negative = inhibition",[2],-0.441%
NCc1ccc(OCCCc2sc(-c3ccc4c(c3)/C(=N/Nc3nc5ccccc5s3)CCC4)nc2C(=O)O)cc1,Potency,[1],inactive
same,"activity change, negative = inhibition",[2],1.79%
CC(C)Cc1ccc([C@@H](C)C(=O)NS(C)(=O)=O)cc1,Potency,[1],inactive
same,"activity change, negative = inhibition",[2],3.55%
Nc1nccc(-c2c(-c3ccc(F)cc3)ncn2C2CCCCC2)n1,Potency,[1],inactive
same,Potency,[2],inactive
CC1=C(c2ccc(O)cc2)[C@H](c2ccc(OCCN3CCCCC3)cc2)Oc2cc(O)ccc21,Potency,[1],inactive
same,"activity change, negative = inhibition",[2],-47.4%
CC(C)(c1ccc(OCC(O)CO)cc1)c1ccc(OCC(O)CCl)cc1 (configuration not stated),Potency,[1],inactive
same,"activity change, negative = inhibition",[2],-34.4%
Cc1ccc(Nc2cc(N[C@@H]3CCCC[C@@H]3N)nnc2C(N)=O)nc1C,Potency,[1],inactive
same,Potency,[2],inactive
CCn1c(N)c(C(=O)NC)c(=O)c2ccc(C#CC(C)(O)COC)nc21 (configuration not stated),Potency,[1],inactive
same,"activity change, negative = inhibition",[2],2.21%
CC[C@H](Nc1ncnc2nc[nH]c12)c1oc2ccccc2c(=O)c1-c1cccc(F)c1,Potency,[1],inactive
same,Potency,[2],inactive
CCOc1cc(/C=C2/C(=O)N(c3ccccc3)N=C2C)cc(Cl)c1OCC(=O)OC,Potency,[1],inactive
same,"activity change, negative = inhibition",[2],-12.7%
COC(=O)C1=C(C)NC(c2ncc(F)cc2F)=N[C@H]1c1ccc(F)cc1Cl,Potency,[1],inactive
same,Potency,[2],inactive
COc1cc2c3c(n(CCCNCCO)c(=O)c2cc1OC)-c1cc2c(cc1C3=O)OCO2,Potency,[1],7.94 µM (active)
same,"activity change, negative = inhibition",[2],-96.5%
N#Cc1ccc(N(Cc2ccc(Br)cc2)n2cnnc2)cc1,Potency,[1],inactive
same,"activity change, negative = inhibition",[2],-18.8%
O=C(NC[C@H](O)CN1CCc2ccccc2C1)c1cc(NC2COC2)ncn1,Potency,[1],inactive
same,"activity change, negative = inhibition",[2],-13.5%
CCN(C(=O)c1ccccc1OC)c1cc2c(cc1N1CCNC[C@H]1C)n(C)c(=O)n2C,Potency,[1],inactive
same,"activity change, negative = inhibition",[2],-9.57%
CN(C(=O)CNC(=O)/C=C/c1cccc(Cl)c1)C1CCS(=O)(=O)CC1,Potency,[1],inactive
same,"activity change, negative = inhibition",[2],-2.44%
C#Cc1cccc(Nc2ncnc3cc4c(cc23)OCCOCCOCCO4)c1,Potency,[1],inactive
same,"activity change, negative = inhibition",[2],-13.8%
COC1CC(C(=O)c2ccc3c(N)ncc(-c4ccc(-c5cnn(C)c5)cc4)c3n2)C1 (configuration not stated),Potency,[1],inactive
same,Potency,[2],8.91 µM (active)
same,Potency,[3],inactive
CN[C@@H]1[C@@H](O)[C@@H](O[C@@H]2[C@@H](O)[C@H](O[C@H]3O[C@H](CN)[C@@H](O)[C@H](O)[C@H]3O)[C@@H](N)C[C@H]2NC(=O)C(O)CN)OC[C@]1(C)O (some centres not stated),Potency,[1],inactive
same,Potency,[2],inactive
C=CC(=O)N1C[C@H](Nc2ncnc3[nH]ccc23)CC[C@@H]1C,Potency,[1],inactive
same,Potency,[2],inactive
Cc1cccc(-c2nn3c(c2-c2ccnc4ccc(C(N)=O)cc24)CCC3)n1,Potency,[1],inactive
same,"activity change, negative = inhibition",[2],-4.65%
COC1CCC(N2C(=O)CNc3ncc(-c4ccc(C(C)(C)O)nc4)nc32)CC1 (configuration not stated),Potency,[1],7.94 µM (active)
same,Potency,[2],15.8 µM (active)
CC[C@H](CC[C@@H](C)[C@H]1CC[C@H]2[C@@H]3CC=C4C[C@@H](O)CC[C@]4(C)[C@H]3CC[C@]12C)C(C)C,Potency,[1],inactive
same,"activity change, negative = inhibition",[2],-9.4%
same,Potency,[4],inactive
same,Potency,[5],inactive
CC(C)=CCC/C(C)=C/CC/C(C)=C/CSc1ccccc1C(=O)O,outcome,[6],inactive
same,Potency,[7],inactive
same,Potency,[1],inactive
same,"activity change, negative = inhibition",[2],-15.6%
Cn1c(CCCCCCC(=O)NO)nc2cc(N(CCCl)CCCl)ccc21,Potency,[1],inactive
same,Potency,[8],inactive
same,Potency,[9],inactive
same,Z-AUC,[10],-0.877 (inactive)
same,Z-AUC,[10]; measured here: PEO1 parental Z-AUC,-0.482
same,Z-AUC,[10]; measured here: PEO4 Z-AUC,-0.0287
Cc1c(NC(=O)c2cc3c(s2)CCCC3)cccc1-c1cn(C)c(=O)c(Nc2ccc(C3C(=O)N(C)CCN3C)cc2)n1 (configuration not stated),Potency,[1],inactive
same,Potency,[2],inactive
COc1ccc(COc2ccc(Cc3cnc(N)nc3N)cc2OC)cc1,Potency,[1],inactive
same,"activity change, negative = inhibition",[2],-52.5%
same,Potency,[3],6.81 µM (active)
Cn1cc(/C=C2\C(=O)Nc3cccnc32)c2ccccc21,Potency,[1],inactive
same,"activity change, negative = inhibition",[2],-43.1%
same,Potency,[3],0.152 µM (active)
CN1CC[C@@H](NC(=O)Nc2ccc(C#N)cc2)C[C@@H]1c1nc2ccccc2[nH]1,Potency,[1],inactive
same,"activity change, negative = inhibition",[2],-7.47%
same,Potency,[3],24.1 µM (active)
